Hit rate of the full screen: of about 320,000 compounds, about 8,000 (2.5%) were called active. This excerpt belongs to a sample that is enriched for actives. Values without a mark were called inactive. Cut-off read from the data, not from the text of the source: active = activation above about 47%; inactive = the rest.

Results on 98 compounds are retold here after PubChem BioAssay AID2796 (The Scripps Research Institute Molecular Screening Center, 2010).

The target of this assay is Aryl hydrocarbon receptor (Homo sapiens) (UniProt P35869). As to the kind of experiment: AHR activators, primary screen, cell-based, luminescence, luciferase reporter, human (AID 2796).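 Note: 0% = vehicle wells and 100% = reference agonist.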 The settings on record: AHR-responsive luciferase reporter cells, at 5 µM, active compounds read high.
Chain of Aryl hydrocarbon receptor (Homo sapiens) (P35869 whole entry, looked up): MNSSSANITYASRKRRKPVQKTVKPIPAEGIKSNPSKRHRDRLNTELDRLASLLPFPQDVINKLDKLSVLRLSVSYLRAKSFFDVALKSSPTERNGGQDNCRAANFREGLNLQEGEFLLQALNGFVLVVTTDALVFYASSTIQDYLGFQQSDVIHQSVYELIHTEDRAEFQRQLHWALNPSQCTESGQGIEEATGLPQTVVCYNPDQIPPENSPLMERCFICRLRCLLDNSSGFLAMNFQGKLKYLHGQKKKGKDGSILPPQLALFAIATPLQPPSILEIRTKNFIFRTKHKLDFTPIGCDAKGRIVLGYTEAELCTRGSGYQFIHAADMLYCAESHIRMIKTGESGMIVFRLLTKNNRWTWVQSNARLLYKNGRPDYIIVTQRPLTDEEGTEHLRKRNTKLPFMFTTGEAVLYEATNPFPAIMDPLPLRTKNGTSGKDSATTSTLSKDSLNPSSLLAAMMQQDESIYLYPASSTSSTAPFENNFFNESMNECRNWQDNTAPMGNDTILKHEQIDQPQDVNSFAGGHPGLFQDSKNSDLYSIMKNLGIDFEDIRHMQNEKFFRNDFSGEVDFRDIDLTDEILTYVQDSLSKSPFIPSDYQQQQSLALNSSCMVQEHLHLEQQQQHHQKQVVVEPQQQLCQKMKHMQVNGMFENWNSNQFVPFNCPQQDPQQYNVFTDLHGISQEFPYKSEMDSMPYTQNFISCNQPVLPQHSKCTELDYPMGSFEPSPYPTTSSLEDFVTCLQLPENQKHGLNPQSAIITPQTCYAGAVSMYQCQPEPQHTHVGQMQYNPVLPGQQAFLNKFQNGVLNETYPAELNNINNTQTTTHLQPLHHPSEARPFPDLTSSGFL
For the compound `O=C(N/N=C/c1ccc2c(c1)OCO2)C(=O)N1CCCC1`, the activation is 38.1%.
Regarding `CCOc1cc(-c2cc(-c3ccc(NC(C)=O)cc3)nc(N)c2C#N)ccc1O`, the activation was 8.37%.
Next, `C=CCNC(=O)COc1coc(CN2CCN(Cc3ccccc3)CC2)cc1=O`: 1.03%; `COc1ccc(/C=N/Nc2ccccc2C(=O)O)cc1`: 3.83%; `Cc1cc(NC(=O)CSc2nnc(-c3ccco3)n2N)no1`: 1.53%.
For the compound `Cc1cc2c(=O)n(C)c(SCC(=O)c3cc4ccccc4o3)nc2s1`, the activation was 15.9%.
For the compound `O=C(Nc1ncc2c(n1)-c1ccccc1OC2)c1ccc(Cl)cc1`, the activation is 37%.
For `COc1ccc(/C=N/NC(=O)c2cc(-c3cccc(C)c3)nc3ccccc23)cc1O`, the activation is 21.2%.
Next, `O=C(O)c1ccccc1-c1ccccc1C(=O)NCCc1ccccc1`: -1.22%; `CC(C)(C)C(=O)NCCCNc1ccc([N+](=O)[O-])cc1`: 2.34%; `C/C(=N\NC(=O)CNc1cccc2ccccc12)c1ccc(Br)s1`: 91.4% (active).
As to `CC[C@@]1(C(=O)OC)N[C@H](CN(C)C(C)=O)[C@@H]2C(=O)N(C)C(=O)[C@@H]21`, the activation was -0.36%.
Next, `Fc1ccc(-c2nnc(CSc3nnc(-c4ccc5c(c4)OCO5)o3)o2)cc1`: 11.2%; `O=[N+]([O-])c1ccc2nc(-c3ccccn3)[nH]c2c1`: 3.58%; `COc1cccc(NC(=O)COc2cc(C)cc3oc(=O)cc(C)c23)c1`: 12.3%.
As for `Nc1ncc(CN2CCCC(C(=O)Nc3ccc(-c4ccco4)cc3)C2)cn1` (stereo not drawn), the activation is 5.9%.
As for `COc1ccc2c(c1)CC[C@@H]1[C@@H]2CC[C@]2(C)C(=O)CC[C@@H]12`, the activation was -1.47%.
Turning to `Cc1sc2ncnc(N3CCC(C(=O)Nc4nc5ccc(Cl)cc5s4)CC3)c2c1C`, the activation was 12.5%.
In the case of `O=C1c2ccccc2C(=O)C1c1ccccc1F`, the activation is 1.57%.
Then `Cn1c(C(=O)NCCCN2CCN(c3cccc(Cl)c3)CC2)cc2c(=O)n(C)c3ccccc3c21`, with 7.28%; and `O=C(CCl)Nc1cccc(CP(=O)(c2ccccc2)c2ccccc2)c1`, with -0.56%.
For the compound `Cc1nc2c(ncn2-c2ccccc2)c(=O)n1NC(=O)CN1CCCC1`, the activation was 0.17%.
On to `COC(CNC(=O)c1ccc2c(c1)ncn2-c1cc(C)cc(C)c1)OC`, for which the activation was 1.33%.
Next, `Cc1cccc(C(=O)OCC(=O)NC(C)C2CC3CCC2C3)c1O` (stereo not drawn): -0.37%; `CC(C)n1ncc2c(C(=O)NCc3ccccc3CN(C)C)cc(C3CC3)nc21`: 2.81%; `COc1ccc(NC(=O)CSc2nnc(C3CC3)n2C)cc1S(=O)(=O)N1CCCCC1`: -0.33%.
On to `COC(=O)C1=CO[C@@H](O[C@@H]2O[C@H](CO)[C@@H](O)[C@H](O)[C@H]2O)C2C1C[C@H](O)[C@@H]2C` (stereo partly drawn), for which the activation was 0.44%.
On to `C=CCNC(=S)N1CCc2[nH]c3ccccc3c2C1`, for which the activation is 73.6% (active).
Next, `COc1ccccc1NC(=O)c1cc(Cl)nnc1Cl`: 17.1%; `c1ccc(-c2cc(-c3nnc4sc(-c5ccccn5)nn34)[nH]n2)cc1`: -8.07%; `Clc1ccc(-c2nnc(SCc3nc4ccccc4s3)o2)cc1`: 18.2%.
Regarding `COc1cccc(C2=CC(=O)C[C@H](c3ccc(OC)c(OC)c3)C2)c1`, the activation is 2.2%.
Take `Cc1nnc(NC(=O)/C=C/c2ccco2)s1`: the activation was 120% (active).
Then `CCOC(=O)N1CCN(S(=O)(=O)N2CCCC(C(=O)NCCCN3CCC(C)CC3)C2)CC1` (stereo not drawn), with 0.65%; and `COc1ccccc1-c1nnc(SCC(=O)Nc2ccccc2)o1`, with 75.5% (active); and `COc1ccc(Cl)cc1NS(=O)(=O)c1cccc(C(=O)NCC2CCCO2)c1` (stereo not drawn), with -1.04%.
In the case of `CCN(C(=O)COC(=O)c1ccc(COc2ccc3c(C)cc(=O)oc3c2)cc1)C1CCS(=O)(=O)C1` (stereo not drawn), the activation is 1.82%.
On to `O=C(OCC(=O)N1CCCC1)c1ccc(Cl)nc1`, for which the activation was -1.12%.
As to `CCN(CC(=O)Nc1c(F)cccc1F)C(=O)C1CCC1`, the activation is -0.62%.
Next, `CCN(CC)C(=O)c1sc2nc(-c3ccccc3)ccc2c1N`: 76.4% (active).
Then `CCN(CC)CCNC(=O)CCCCCn1c(=O)[nH]c2cc(C(=O)OC)ccc2c1=O`, with 1.58%; and `COc1ccc(Nc2cc(Sc3ccc(OC)cc3)ncn2)cc1`, with 54% (active); and `Cc1ccc(-c2noc(CSc3nnnn3-c3ccccc3)n2)cc1`, with 8.65%.
Then `COc1ccc(OC)c(-c2csc(NC(=O)C3=NNC(=O)CC3)n2)c1`, with 12.8%.
For `O=C(Nc1ccccc1)c1ccc2nsnc2c1`, the activation is 60.2% (active).
With `Cc1ccc(CN(CC(=O)NC2CCCCC2)C(=O)c2csnn2)cc1`, the activation was -0.48%.
As to `CC1CCCCC1NCC(=O)Nc1ccccc1C(=O)Nc1ccccc1` (stereo not drawn), the activation was -0.06%.
For the compound `CC(C)OC(=O)CN1C(=O)C(=O)c2ccccc21`, the activation was 101% (active).
For the compound `COc1cccc(N(Cc2nnc3n2CCCCC3)C(=O)Nc2ccccc2F)c1`, the activation is 8.31%.
Then `COc1ccccc1Nc1ncnc2c1oc1ccccc12`, with 86.1% (active); and `COc1ccccc1-c1nnc(-c2ccc(F)cc2)o1`, with 33.5%; and `CCN(CC(=O)NC1CCS(=O)(=O)C1)c1nc(-c2cccnc2)nc2ccccc12` (stereo not drawn), with 1.86%.
`COc1ccc(CC(=O)Nc2nc(-c3ccc(F)c(F)c3)cs2)cc1OC`: the activation is -6.95%.
As to `Cc1ccc(Cl)cc1NC(=O)COC(=O)C1CCCCC1`, the activation was 0.36%.
Next, `Cc1ccc(NC(=O)COC(=O)CNC(=O)c2ccc(Cl)cc2Cl)cc1S(=O)(=O)N1CCOCC1`: -1.57%; `CN(c1ccc(OCC(=O)OCC(=O)Nc2cccc([N+](=O)[O-])c2)cc1)S(=O)(=O)c1ccc(F)cc1`: 2%; `CCOc1ccc(C2c3[nH]c4ccccc4c3CCN2Cc2cn(CC)nc2C)cc1` (stereo not drawn): 58.7% (active).
Then `CCOC(=O)C1=C(COC(=O)[C@H](C)NS(=O)(=O)c2ccccc2F)NC(=O)NC1C` (stereo partly drawn), with -0.94%.
Next, `CCOC(=O)N1CCN(C(=O)c2cc3c(-c4ccc(Cl)cc4)nn(C)c3s2)CC1`: 89.2% (active).
For the compound `O=C(c1ccncc1)N1CCN(c2ccc3ccccc3n2)CC1`, the activation was -0.88%.
Turning to `CCOC(=O)c1ccc(-c2ccc(C(=O)Nc3cccnc3)o2)cc1`, the activation was 48.9% (active).
`O=c1[nH]c(=S)[nH]c2[nH]c(=S)[nH]c12`: the activation was 0%.
In the case of `O=C(Nc1ccccc1)c1ccc2c(c1)OCCCO2`, the activation is -1.81%.
Next, `CCCc1c(C(=O)O)cnn1-c1ccc(Cl)cc1`: -2.51%.
`O=Cc1c(NCCc2cccc(F)c2)c2ccccc2[nH]c1=O`: the activation was 1.73%.
Then `CCCC(=O)N=c1sc2cccc(F)c2n1C`, with 5.82%; and `C/C(=N\NC(=S)Nc1ccc(C)cc1)c1cc2ccccc2o1`, with 70.2% (active).
Regarding `CCOc1ccc(C2c3[nH]c4ccccc4c3CCN2Cc2cccn2-c2ncccn2)cc1` (stereo not drawn), the activation was 26.3%.
Take `CC(Sc1nncn1C)C(=O)NCCC1=CCCCC1` (stereo not drawn): the activation was -0.01%.
Then `CCOC(=O)c1ccc(NC(=O)Cc2cccs2)cc1`, with 0.34%; and `O=[N+]([O-])c1ccc(N/N=C/c2ccccc2)cc1`, with -1.64%; and `Cc1cccc(Nc2nc(-c3ccccc3)cs2)n1`, with 95.5% (active).
Next, `O=C(Nc1cccc(S(=O)(=O)N2CCCCC2)c1)c1cncc(Br)c1`: 17.9%.
Then `O=C(CCc1ccc(S(=O)(=O)N2CCOCC2)cc1)OCC(=O)c1ccc(Br)cc1`, with 2.27%; and `O=C(NCc1ccc2c(c1)OCO2)c1cc([N+](=O)[O-])ccc1N1CCOCC1`, with -0.76%; and `CCn1nc(C)c(/C=N/NC(=O)Cc2ccc(Cl)cc2)c1C`, with 56.2% (active).
Turning to `O=C(Nc1ccc(N2CCCCC2)cc1)c1cc(S(=O)(=O)N2CCOCC2)ccc1F`, the activation is 0.49%.
Take `O=C(Nc1ccccc1C(=O)NCCCn1ccnc1)c1ccc(Cl)cc1Cl`: the activation is 20.3%.
On to `COc1cc(C)ccc1OCC(=O)OCC(=O)c1ccc[nH]1`, for which the activation is -3.4%.
Next, `CCN1CCCC1CNC(=O)c1cc2c(=O)n(C)c3ccccc3c2n1C` (stereo not drawn): 3.13%; `COc1ccc(Nc2oc(-c3ccccc3Cl)nc2C#N)cc1`: -7.03%.
Then `COc1ccc(C(=O)Nc2cccc(S(C)(=O)=O)c2)cc1`, with 67.2% (active); and `C/C(=N\NC(=S)NC1CCCCC1)c1ccc(C)o1`, with 8.26%; and `Cc1cc(=O)n2[nH]c(-c3sccc3-n3c(C)ccc3C)cc2n1`, with 10%.
Consider `Brc1ccc(-c2noc(-c3ccccc3)n2)o1`, for which the activation is 122% (active).
Turning to `COc1ccccc1N=Cc1c(O)c2ccccc2oc1=O`, the activation is 4.13%.
Next, `Fc1ccccc1-c1cc2cc3c(cc2cn1)OCO3`: 77.2% (active).
In the case of `NS(=O)(=O)c1ccc(N=Cc2ccc(Br)s2)cc1`, the activation is 3.54%.
Take `COc1cnc(SCc2ccc(Cl)c(Cl)c2)nc1Cl`: the activation is -1.43%.
Take `O=C(NCc1ccc2c(c1)OCO2)C(=O)NCC1OCCN1S(=O)(=O)c1ccc(F)cc1` (stereo not drawn): the activation was 1.35%.
As for `Cc1ccccc1OCCC(=O)OCC(=O)NC(C)c1ccccc1` (stereo not drawn), the activation was -2.01%.
For the compound `COc1ccc(NC(=O)COC(=O)c2n[nH]c3ccccc23)c(OC)c1`, the activation was 23.3%.
Then `COC(=O)c1[nH]c2ccccc2c1NC(=O)CN1CCCc2ccccc21`, with 74.4% (active); and `Cc1cc(/C=C(/C#N)C(=O)Nc2ccc(Cl)cc2)c(C)n1-c1cccnc1`, with 76% (active).
Then `CC(NC(=O)COc1ccc(-c2ccccc2)cc1)C1CCCO1` (stereo not drawn), with 19.8%.
Next, `Cc1no[n+]([O-])c1COc1ccccc1/C=C1\NC(=S)NC1=O`: 25.2%; `COc1ccc(CCNC(=O)COC(=O)c2ncc(Cl)c(Cl)c2Cl)cc1OC`: -0.83%; `COCCN(CCOC)S(=O)(=O)c1ccc(/C(O)=C(\C#N)c2nc3ccccc3[nH]2)cc1`: 6.43%.
